Screen size: about 5,500 compounds; about 2,000 (36%) were called active. Another 18% or so got no clear call; they are omitted. Cut-off read from the data, not from the text of the source: active = normalized growth mostly below about 0.91 (no sharp cut-off); inconclusive = no clear call, values can overlap the other calls; inactive = mostly above about 0.92. Some of the results follow.
Assay: chemical genetic growth profiling, strain panel (AID 1159580);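 note: tested at 20 µM; growth read once vehicle control cultures reached saturation at 30 °C; 1 = growth at the plate median or of vehicle wells; lower values mean less growth of the strain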
Conditions: growth OD

Measured: normalized growth

C[C@]12CCC3C(CC[C@]4(O)C[C@@H](O)CC[C@]34C=O)[C@@]1(O)CCC2C1=CC(=O)OC1 (stereo partly specified)
inactive: S. cerevisiae deletion strains, locus YJR066W, strain TOR1, stronger effect = lower value 0.934 | S. cerevisiae deletion strains, locus YKL009W, strain mrt4, stronger effect = lower value 0.978 | S. cerevisiae deletion strains, locus YKL068W, stronger effect = lower value 0.966 | S. cerevisiae deletion strains, locus YKL085W, strain MDH1 (second series), stronger effect = lower value 0.978 | S. cerevisiae deletion strains, locus YKL085W, strain MDH1, stronger effect = lower value 0.978 | S. cerevisiae deletion strains, locus YKL160W, strain elf1, stronger effect = lower value 0.972 | S. cerevisiae deletion strains, locus YKL190W, strain CNB1, stronger effect = lower value 0.997 | S. cerevisiae deletion strains, locus YKR001C, strain vps1, stronger effect = lower value 0.986 | S. cerevisiae deletion strains, locus YKR026C, strain gcn3, stronger effect = lower value 0.988 | S. cerevisiae deletion strains, locus YKR091W, strain srl3, stronger effect = lower value 0.981 | S. cerevisiae deletion strains, locus YLL001W, strain dnm1, stronger effect = lower value 0.975 | S. cerevisiae deletion strains, locus YLL026W, stronger effect = lower value 0.986 | S. cerevisiae deletion strains, locus YLL041C, strain sdh2, stronger effect = lower value 0.967 | S. cerevisiae deletion strains, locus YLR027C, strain aat2, stronger effect = lower value 0.958 | S. cerevisiae deletion strains, locus YLR039C, strain RIC1, stronger effect = lower value 0.975 | S. cerevisiae deletion strains, locus YLR058C, strain SHM2, stronger effect = lower value 0.989 | S. cerevisiae deletion strains, locus YLR102C, strain apc9, stronger effect = lower value 0.978 | S. cerevisiae deletion strains, locus YLR113W, strain HOG1, stronger effect = lower value 0.983 | S. cerevisiae deletion strains, locus YLR221C, strain rsa3, stronger effect = lower value 1 | S. cerevisiae deletion strains, locus YLR258W, strain gsy2, stronger effect = lower value 0.965 | S. cerevisiae deletion strains, locus YLR262C, strain YPT6 (second series), stronger effect = lower value 0.957 | S. cerevisiae deletion strains, locus YLR262C, strain YPT6, stronger effect = lower value 0.918 | S. cerevisiae deletion strains, locus YLR268W, strain sec22, stronger effect = lower value 0.979 | S. cerevisiae deletion strains, locus YLR320W, strain mms22, stronger effect = lower value 1.05 | S. cerevisiae deletion strains, locus YLR330W, strain CHS5, stronger effect = lower value 0.983 | S. cerevisiae deletion strains, locus YLR342W, strain FKS1 (second series), stronger effect = lower value 1.01 | S. cerevisiae deletion strains, locus YLR342W, strain FKS1, stronger effect = lower value 0.976 | S. cerevisiae deletion strains, locus YLR357W, strain rsc2, stronger effect = lower value 0.998 | S. cerevisiae deletion strains, locus YLR370C, strain arc18, stronger effect = lower value 0.999 | S. cerevisiae deletion strains, locus YLR371W, strain rom2, stronger effect = lower value 0.963 | S. cerevisiae deletion strains, locus YLR384C, strain iki3, stronger effect = lower value 1 | S. cerevisiae deletion strains, locus YLR418C, strain cdc73, stronger effect = lower value 0.95 | S. cerevisiae deletion strains, locus YML016C, strain PPZ1, stronger effect = lower value 0.99 | S. cerevisiae deletion strains, locus YML032C, strain rad52, stronger effect = lower value 0.976 | S. cerevisiae deletion strains, locus YML120C, strain ndi1, stronger effect = lower value 0.954 | S. cerevisiae deletion strains, locus YML124C, strain tub3, stronger effect = lower value 0.987 | S. cerevisiae deletion strains, locus YMR058W, strain fet3, stronger effect = lower value 0.969 | S. cerevisiae deletion strains, locus YMR078C, strain ctf18, stronger effect = lower value 0.965 | S. cerevisiae deletion strains, locus YMR125W, strain sto1, stronger effect = lower value 0.96 | S. cerevisiae deletion strains, locus YMR129W, stronger effect = lower value 0.982 | S. cerevisiae deletion strains, locus YMR205C, strain PFK2, stronger effect = lower value 0.881 | S. cerevisiae deletion strains, locus YMR231W, strain pep5, stronger effect = lower value 0.999 | S. cerevisiae deletion strains, locus YMR307W, strain GAS1, stronger effect = lower value 0.919 | S. cerevisiae deletion strains, locus YNL067W, strain RPL9B, stronger effect = lower value 1.01 | S. cerevisiae deletion strains, locus YNL071W, strain lat1, stronger effect = lower value 0.958 | S. cerevisiae deletion strains, locus YNL183C, strain NPR1, stronger effect = lower value 0.952 | S. cerevisiae deletion strains, locus YNL209W, strain ssb2, stronger effect = lower value 0.974 | S. cerevisiae deletion strains, locus YNL233W, strain BNI4, stronger effect = lower value 1.03 | S. cerevisiae deletion strains, locus YNL248C, strain rpa49, stronger effect = lower value 0.943 | S. cerevisiae deletion strains, locus YNL250W, strain rad50, stronger effect = lower value 0.968 | S. cerevisiae deletion strains, locus YNL271C, strain bni1, stronger effect = lower value 0.981 | S. cerevisiae deletion strains, locus YNL298W, strain CLA4, stronger effect = lower value 0.964 | S. cerevisiae deletion strains, locus YNL307C, strain MCK1, stronger effect = lower value 0.983 | S. cerevisiae deletion strains, locus YNL322C, strain KRE1 (second series), stronger effect = lower value 0.975 | S. cerevisiae deletion strains, locus YNL322C, strain KRE1, stronger effect = lower value 0.99 | S. cerevisiae deletion strains, locus YNR049C, strain mso1, stronger effect = lower value 0.971 | S. cerevisiae deletion strains, locus YNR052C, strain pop2, stronger effect = lower value 0.977 | S. cerevisiae deletion strains, locus YOL012C, strain htz1 1.05 | S. cerevisiae deletion strains, locus YOL147C, strain pex11, stronger effect = lower value 0.981 | S. cerevisiae deletion strains, locus YOR001W, strain rrp6, stronger effect = lower value 1.01 | S. cerevisiae deletion strains, locus YOR061W, strain CKA2, stronger effect = lower value 0.963 | S. cerevisiae deletion strains, locus YOR069W, strain VPS5, stronger effect = lower value 0.984 | S. cerevisiae deletion strains, locus YOR070C, strain gyp1, stronger effect = lower value 0.998 | S. cerevisiae deletion strains, locus YOR080W, strain dia2, stronger effect = lower value 0.988 | S. cerevisiae deletion strains, locus YOR083W, strain WHI5, stronger effect = lower value 0.939 | S. cerevisiae deletion strains, locus YOR106W, strain vam3, stronger effect = lower value 0.9 | S. cerevisiae deletion strains, locus YOR136W, strain idh2, stronger effect = lower value 0.981 | S. cerevisiae deletion strains, locus YOR144C, strain elg1, stronger effect = lower value 0.985 | S. cerevisiae deletion strains, locus YOR184W, strain ser1, stronger effect = lower value 0.975 | S. cerevisiae deletion strains, locus YOR231W, strain MKK1, stronger effect = lower value 1 | S. cerevisiae deletion strains, locus YOR265W, strain rbl2, stronger effect = lower value 0.975 | S. cerevisiae deletion strains, locus YOR270C, strain vph1, stronger effect = lower value 0.997 | S. cerevisiae deletion strains, locus YOR290C, strain snf2, stronger effect = lower value 0.894 | S. cerevisiae deletion strains, locus YOR316C, strain cot1, stronger effect = lower value 0.982 | S. cerevisiae deletion strains, locus YPL051W, strain arl3, stronger effect = lower value 0.995 | S. cerevisiae deletion strains, locus YPL055C, strain LGE1, stronger effect = lower value 1 | S. cerevisiae deletion strains, locus YPL078C, strain atp4, stronger effect = lower value 0.942 | S. cerevisiae deletion strains, locus YPL106C, strain sse1, stronger effect = lower value 0.871 | S. cerevisiae deletion strains, locus YPL240C, strain hsp82, stronger effect = lower value 0.988 | S. cerevisiae deletion strains, locus YPL256C, strain CLN2, stronger effect = lower value 0.974 | S. cerevisiae deletion strains, locus YPR119W, strain clb2, stronger effect = lower value 0.983 | S. cerevisiae deletion strains, locus YPR141C, strain kar3, stronger effect = lower value 0.982 | S. cerevisiae deletion strains, locus YPR163C, strain tif3, stronger effect = lower value 0.967 | S. cerevisiae deletion strains, locus YPR167C, strain met16, stronger effect = lower value 0.975 | S. cerevisiae deletion strains, strain wtn01, stronger effect = lower value 1.01 | S. cerevisiae strains, strain wild type, stronger effect = lower value 0.981
